Results published in PubChem BioAssay (Tox21).
“And” between values parts separate entries of the source, which are not always exact repeats. Identical values can stand only once. Results filed as inconclusive are left out. A call without a number means that no potency is given here. The source made the active and inactive calls. Unless noted, the call rests on the fitted dose curve; in most records, active means well fitted curve in the direction sought with a large enough effect in the repeat runs; inconclusive means weak or mixed curves; inactive means no such curve, though single readings can be large; an effect the other way counts as inactive or inconclusive.

Tests used:
[1] = qHTS assay for small molecule agonists of the p53 signaling pathway (AID 651631; calls by dose curve; further: nearly all actives have a fitted effect of over 15% in size)
In short: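 Testing took place in human colorectal HCT-116 cells with stable p53RE-driven beta-lactamase. After 16 h of compound exposure at 37 °C, a FRET substrate was added and fluorescence recorded 2 h later.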

[2] = qHTS assay for small molecules that induce genotoxicity in human embryonic kidney cells expressing luciferase-tagged ATAD5 (AID 651632); further: nearly all actives have a fitted effect of over 15% in size
In short: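 Genotoxicity read-out via ATAD5-luciferase: HEK293T cells, 16 hr compound incubation at 37C, Amplite detection.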

[3] = qHTS assay for small molecule agonists of the p53 signaling pathway - cell viability (AID 651633; calls by dose curve; further: series mostly up to about 83 µM; nearly all actives have a fitted effect of over 30% in size)
In short: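 Viability counter-read: CellTiter-Glo luminescence (30 min, room temperature) in the same p53RE-bla plates. These plates had been exposed to compounds for 16 h at 37 C.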

[4] = qHTS assay for small molecules that induce genotoxicity in human embryonic kidney cells expressing luciferase-tagged ATAD5 - cell viability (AID 651634; calls by dose curve; further: nearly all actives have a fitted effect of over 25% in size)
In short: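 Live-cell protease activity (CellTiter-Fluor, fluorescence) indicates viability. HEK293T cells with luciferase-tagged ATAD5; 15.5 hr compound treatment at 37C.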

[5] = qHTS assay for small molecule disruptors of the mitochondrial membrane potential - cell viability (AID 720634; calls by dose curve;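 further: human HepG2 liver cancer cells; series mostly up to about 83 µM; nearly all actives have a fitted effect of over 20% in size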)
In short: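 Human hepatoma HepG2 cells were treated for 1 hr with test chemicals, then given m-MPI dye and CellTiter-Glo. Cell viability reflects luminescence proportional to cellular ATP.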

[6] = qHTS assay for small molecule disruptors of the mitochondrial membrane potential (AID 720635); further: potency means the concentration at half of the fitted maximal effect
In short: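 Mitochondrial membrane potential tracked with Mito-MPS dye, red aggregates (ex 540/em 590 nm) against green monomers (ex 490/em 535 nm). Compound treatment 1 hr at 37C, dye 30 min in HepG2.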

[7] = qHTS assay to test for compound auto fluorescence at 590 nm (red) in HepG2 cells (AID 720674)
In short: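 1 hr compound incubation on HepG2 cells, 37 C, 5% CO2; plate read ex 540 nm / em 590 nm; intensities reported as Rose Bengal sodium equivalents.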

[8] = qHTS assay to test for compound auto fluorescence at 535 nm (green) in HepG2 cells (AID 720675)
[9] = qHTS assay to test for compound auto fluorescence at 460 nm (blue) in HEK293 cells (AID 720678)
In short: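 Auto fluorescence in the blue band was quantified as triamterene equivalency. HEK293 cells were seeded at 2,000/well, dosed after a 4-5 hr attachment, and kept overnight at 37C before the 405/460 nm reading.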

[10] = qHTS assay to test for compound auto fluorescence at 590 nm (red) in HEK293 cells (AID 720679)
In short: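 Autofluorescence equivalency to Rose Bengal sodium, 540/590nm, in HEK293 cells exposed overnight to 23 nL compound per well.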

[11] = qHTS assay to test for compound auto fluorescence at 535 nm (green) in HEK293 cells (AID 720680)
[12] = qHTS assay to test for compound auto fluorescence at 460 nm (blue) in HEK293 cell free culture (AID 720681)
In short: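 Blue fluorescence (Ex 405/Em 460 nm, triamterene-equivalent) was read immediately after pin transfer of compound or DMSO into medium (DMEM, 10% FBS) without cells.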

[13] = qHTS assay to test for compound auto fluorescence at 535 nm (green) in HEK293 cell free culture (AID 720682)
In short: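 DMEM + 10% FBS, cell-free; cpd or DMSO pinned in; Ex485/Em535 read; output as fluorescein-equivalent signal.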

[14] = qHTS assay to test for compound auto fluorescence at 590 nm (red) in HEK293 cell free culture (AID 720683)
In short: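 Red-channel autofluorescence of compounds in culture medium (DMEM, 10% FBS), no cells, measured at 540/590 nm. Rose Bengal sodium is the reference fluorophore for equivalence.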

[15] = qHTS assay to test for compound auto fluorescence at 460 nm (blue) in HepG2 cell free culture (AID 720685)
In short: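 Compound (23 nL) or DMSO pinned into cell-free MEM with 10% FBS; blue fluorescence read at 405/460 nm excitation/emission, expressed as auto-fluorescence equivalency to triamterene.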

[16] = qHTS assay to test for compound auto fluorescence at 535 nm (green) in HepG2 cell free culture (AID 720686)
[17] = qHTS assay to test for compound auto fluorescence at 460 nm (blue) in HepG2 cells (AID 720687)
In short: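 Blue-channel autofluorescence (Ex/Em 405/460 nm, triamterene-equivalent) was measured after 1 hr compound exposure at 37 C, 5% CO2. Cells were HepG2, plated overnight at 37 C in MEM plus 10% FBS.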

[18] = target: Glucocorticoid receptor (Homo sapiens) (UniProt P04150); experiment: qHTS assay to identify small molecule agonists of the glucocorticoid receptor (GR) signaling pathway (AID 720691; active means well fitted activation curve with a large enough effect in the signal ratio in the repeat runs, not every such curve was filed as active; the % refers to the signal ratio)
Glucocorticoid receptor (Homo sapiens), sequence (P04150 whole entry, looked up): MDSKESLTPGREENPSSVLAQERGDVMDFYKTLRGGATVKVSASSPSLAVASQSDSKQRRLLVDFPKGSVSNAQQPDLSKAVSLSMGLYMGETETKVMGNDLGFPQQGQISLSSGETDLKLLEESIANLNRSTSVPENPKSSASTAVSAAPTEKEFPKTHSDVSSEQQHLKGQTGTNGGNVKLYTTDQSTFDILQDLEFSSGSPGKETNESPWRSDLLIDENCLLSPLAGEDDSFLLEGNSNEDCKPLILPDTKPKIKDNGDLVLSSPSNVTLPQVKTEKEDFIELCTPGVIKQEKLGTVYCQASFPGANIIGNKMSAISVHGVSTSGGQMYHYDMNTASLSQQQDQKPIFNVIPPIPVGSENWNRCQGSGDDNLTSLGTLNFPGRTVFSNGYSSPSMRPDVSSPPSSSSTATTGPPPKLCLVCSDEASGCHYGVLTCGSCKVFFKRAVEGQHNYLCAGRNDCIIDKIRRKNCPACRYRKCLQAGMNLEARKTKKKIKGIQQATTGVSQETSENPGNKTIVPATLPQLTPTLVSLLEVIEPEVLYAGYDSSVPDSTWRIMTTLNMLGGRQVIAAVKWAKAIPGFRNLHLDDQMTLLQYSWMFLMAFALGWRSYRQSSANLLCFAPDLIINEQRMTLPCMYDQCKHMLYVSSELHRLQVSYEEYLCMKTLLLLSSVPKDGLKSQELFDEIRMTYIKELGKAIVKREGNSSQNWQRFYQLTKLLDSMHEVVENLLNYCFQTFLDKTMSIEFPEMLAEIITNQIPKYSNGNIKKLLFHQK
In short: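 Beta-lactamase reporter activity, read as fluorescence intensity, was measured in GR-bla HeLa cells exposed to compounds for 18 h at 37 C and then loaded with LiveBLAzer B/G FRET substrate for 2 h at room temperature.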

[19] = qHTS assay to test for compound auto fluorescence at 590 nm (red) in HepG2 cell free culture (AID 720684)
In short: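 Plate contents were MEM with 10% FBS plus test compound or DMSO, no cells. Fluorescence was recorded with 540 nm excitation and 590 nm emission.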

[20] = target: Glucocorticoid receptor (Homo sapiens) (UniProt P04150); experiment: qHTS assay to identify small molecule antagonists of the glucocorticoid receptor (GR) signaling pathway (AID 720692; active means well fitted inhibition curve with a large enough effect in the signal ratio in the repeat runs, not every such curve was filed as active; the % refers to the signal ratio)
In short: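 Fluorescence from cleaved LiveBLAzer B/G FRET substrate reports GRE-driven beta-lactamase in HeLa cells; compounds are tested against 5 nM dexamethasone (final) over 18 h at 37 C, substrate incubation 2 h at room temperature.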

Structure (SMILES): O=c1[nH]c2ccccc2c(=O)o1
- outcome [1]: inactive
- outcome [2]: inactive
- outcome [3]: inactive
- outcome [4]: inactive
- Potency [5]: inactive
- Potency [6]: inactive
- outcome [7]: inactive
- outcome [8]: inactive
- outcome [9]: inactive
- outcome [10]: inactive
- outcome [11]: inactive
- outcome [12]: inactive
- outcome [13]: inactive
- outcome [14]: inactive
- outcome [15]: inactive
- outcome [16]: inactive
- outcome [17]: inactive
- outcome [18]: inactive

Structure (SMILES): O=[N+]([O-])c1ccccc1
- outcome [1]: inactive
- outcome [2]: inactive
- outcome [3]: inactive
- outcome [4]: inactive
- Potency [5]: inactive
- Potency [6]: inactive
- outcome [7]: inactive
- outcome [8]: inactive
- outcome [9]: inactive
- outcome [10]: inactive
- outcome [11]: inactive
- outcome [12]: inactive
- outcome [13]: inactive
- outcome [14]: inactive
- outcome [19]: inactive
- outcome [15]: inactive
- outcome [16]: inactive
- outcome [17]: inactive

Structure (SMILES): c1ccc2c(c1)Oc1ccccc1O2
- outcome [1]: inactive
- outcome [2]: inactive
- outcome [3]: inactive
- outcome [4]: inactive
- Potency [5]: inactive
- Potency [6]: inactive
- outcome [7]: inactive
- outcome [8]: inactive
- outcome [9]: inactive
- outcome [10]: inactive
- outcome [11]: inactive
- outcome [12]: inactive
- outcome [13]: inactive
- outcome [19]: inactive
- outcome [15]: inactive
- outcome [16]: inactive
- outcome [17]: inactive

Structure (SMILES): [N-]=[N+]=[N-]
- outcome [1]: inactive
- outcome [2]: inactive
- outcome [3]: inactive
- outcome [4]: inactive
- Potency [5]: inactive
- Potency [6]: inactive
- outcome [7]: inactive
- outcome [8]: inactive
- outcome [9]: inactive
- outcome [10]: inactive
- outcome [11]: inactive
- outcome [12]: inactive
- outcome [13]: inactive
- outcome [14]: inactive
- outcome [15]: inactive
- outcome [16]: inactive
- outcome [17]: inactive

Structure (SMILES): OC(O)C(Cl)(Cl)Cl
- outcome [1]: inactive
- outcome [2]: inactive
- outcome [3]: inactive
- outcome [4]: inactive
- Potency [5]: inactive
- Potency [6]: inactive
- outcome [7]: inactive
- outcome [8]: inactive
- outcome [9]: inactive
- outcome [10]: inactive
- outcome [11]: inactive
- outcome [12]: inactive
- outcome [13]: inactive
- outcome [14]: inactive
- outcome [19]: inactive
- outcome [15]: inactive
- outcome [16]: inactive
- outcome [17]: inactive

Structure (SMILES): CC(C)(C)OOC(=O)c1ccccc1
- outcome [1]: inactive
- outcome [2]: inactive
- outcome [3]: inactive
- outcome [4]: inactive
- Potency [5]: inactive
- Potency [6]: inactive
- outcome [7]: inactive
- outcome [8]: inactive
- outcome [9]: inactive
- outcome [10]: inactive
- outcome [11]: inactive
- outcome [12]: inactive
- outcome [13]: inactive
- outcome [19]: inactive
- outcome [15]: inactive
- outcome [16]: inactive
- outcome [17]: inactive

Structure (SMILES): CCCCOC(=O)c1ccccc1C(=O)OCCCC
- outcome [1]: inactive
- outcome [2]: inactive
- outcome [3]: inactive
- outcome [4]: inactive
- Potency [5]: inactive
- Potency [6]: inactive
- outcome [7]: inactive
- outcome [8]: inactive
- outcome [9]: inactive
- outcome [10]: inactive
- outcome [11]: inactive
- outcome [12]: inactive
- outcome [13]: inactive
- outcome [14]: inactive
- outcome [15]: inactive
- outcome [16]: inactive
- outcome [17]: inactive

Structure (SMILES): CC1OC(C)OC(C)O1 (stereo not given)
- outcome [1]: inactive
- outcome [2]: inactive
- outcome [3]: inactive
- outcome [4]: inactive
- Potency [5]: inactive
- Potency [6]: inactive
- outcome [7]: inactive
- outcome [8]: inactive
- outcome [9]: inactive
- outcome [10]: inactive
- outcome [11]: inactive
- outcome [12]: inactive
- outcome [13]: inactive
- outcome [14]: inactive
- outcome [19]: inactive
- outcome [15]: inactive
- outcome [16]: inactive
- outcome [17]: inactive

Structure (SMILES): CC(C)NC(=O)N1CC(=O)N(c2cc(Cl)cc(Cl)c2)C1=O
- outcome [1]: inactive
- outcome [2]: inactive
- outcome [3]: inactive
- outcome [4]: inactive
- Potency [5]: inactive
- Potency [6]: inactive
- outcome [7]: inactive
- outcome [8]: inactive
- outcome [9]: inactive
- outcome [10]: inactive
- outcome [11]: inactive
- outcome [12]: inactive
- outcome [13]: inactive
- outcome [14]: inactive
- outcome [19]: inactive
- outcome [15]: inactive
- outcome [16]: inactive
- outcome [17]: inactive

Structure (SMILES): CCCCCCCCCl
- outcome [1]: inactive
- outcome [2]: inactive
- outcome [3]: inactive
- outcome [4]: inactive
- Potency [5]: inactive
- Potency [6]: inactive
- outcome [7]: inactive
- outcome [8]: inactive
- outcome [9]: inactive
- outcome [10]: inactive
- outcome [11]: inactive
- outcome [12]: inactive
- outcome [13]: inactive
- outcome [15]: inactive
- outcome [16]: inactive
- outcome [17]: inactive
- outcome [18]: inactive
- Potency [20]: inactive

Structure (SMILES): CC(C)(C)OOC(C)(C)C
- outcome [1]: inactive
- outcome [2]: inactive
- outcome [3]: inactive
- outcome [4]: inactive
- Potency [5]: inactive
- Potency [6]: inactive
- outcome [7]: inactive
- outcome [8]: inactive
- outcome [9]: inactive
- outcome [10]: inactive
- outcome [11]: inactive
- outcome [12]: inactive
- outcome [13]: inactive
- outcome [14]: inactive
- outcome [19]: inactive
- outcome [15]: inactive
- outcome [16]: inactive
- outcome [17]: inactive

Structure (SMILES): Nc1ccc(Oc2ccc(N)cc2)cc1
- outcome [1]: inactive
- outcome [2]: inactive
- outcome [3]: inactive
- outcome [4]: inactive
- Potency [5]: inactive
- Potency [6]: inactive
- outcome [7]: inactive
- outcome [8]: inactive
- outcome [9]: inactive
- outcome [10]: inactive
- outcome [11]: inactive
- outcome [12]: inactive
- outcome [13]: inactive
- outcome [14]: inactive
- outcome [19]: inactive
- outcome [15]: inactive
- outcome [16]: inactive
- outcome [17]: inactive
- Potency [20]: inactive

Structure (SMILES): CCC[CH2][Sn]([Cl])([Cl])[Cl]
- outcome [1]: inactive
- outcome [2]: inactive
- outcome [3]: inactive
- outcome [4]: inactive
- Potency [5]: inactive
- Potency [6]: inactive
- outcome [7]: inactive
- outcome [8]: inactive
- outcome [9]: inactive
- outcome [10]: inactive
- outcome [11]: inactive
- outcome [12]: inactive
- outcome [13]: inactive
- outcome [14]: inactive
- outcome [19]: inactive
- outcome [15]: inactive
- outcome [16]: inactive
- outcome [17]: inactive

Structure (SMILES): Cc1cc(Cl)ccc1O
- outcome [1]: inactive
- outcome [2]: inactive
- outcome [3]: inactive
- outcome [4]: inactive
- Potency [5]: inactive
- Potency [6]: 42 µM (active) and 54.5 µM (active)
- outcome [7]: inactive
- outcome [8]: inactive
- outcome [9]: inactive
- outcome [10]: inactive
- outcome [11]: inactive
- outcome [12]: inactive
- outcome [13]: inactive
- outcome [14]: inactive
- outcome [15]: inactive
- outcome [16]: inactive
- outcome [17]: inactive

Structure (SMILES): CC(Br)C(=O)O (stereo not given)
- outcome [1]: inactive
- outcome [2]: inactive
- outcome [3]: inactive
- outcome [4]: inactive
- Potency [5]: inactive
- Potency [6]: inactive
- outcome [7]: inactive
- outcome [8]: inactive
- outcome [9]: inactive
- outcome [10]: inactive
- outcome [11]: inactive
- outcome [12]: inactive
- outcome [13]: inactive
- outcome [14]: inactive
- outcome [19]: inactive
- outcome [15]: inactive
- outcome [16]: inactive
- outcome [17]: inactive
- Potency [20]: inactive

Structure (SMILES): CCOC(=O)c1ccccc1C(=O)OCC
- outcome [1]: inactive
- outcome [2]: inactive
- outcome [3]: inactive
- outcome [4]: inactive
- Potency [5]: inactive
- Potency [6]: inactive
- outcome [7]: inactive
- outcome [8]: inactive
- outcome [9]: inactive
- outcome [10]: inactive
- outcome [11]: inactive
- outcome [12]: inactive
- outcome [13]: inactive
- outcome [14]: inactive
- outcome [19]: inactive
- outcome [15]: inactive
- outcome [16]: inactive
- outcome [17]: inactive
